From PubChem BioAssay (NCI) come the findings set out here.

About 83,000 compounds went through this panel and 20% of them were active in at least one assay; those are over-represented in the sample as a whole.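 Activity criterion: percent growth below 10, measured after cells in 96-well plates were exposed to a single compound concentration for 48 hours.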 A number with no mark means an inactive call. Calls of active or inactive are those of the source.

Some test systems named below: NCI-H23 lung; NCI-H226 lung; NCI-H322M lung; HOP-62 NSCLC; NCI-H460 lung; HOP-92 NSCLC; NCI-H522 lung; A549/ATCC NSCLC; 786-0 renal; COLO 205 colon.
What all share (experiment): NCI-60 one-dose screen, 48 h (100 = growth as untreated, 0 = no growth, -100 = all killed)
Holding throughout (conditions): 10 µM unless noted

Consider `Cc1cc(N2CCCC2)nc(NC2CCCC(Nc3ccnc4cc(Cl)ccc34)C2)n1` (stereo unspecified), for which the growth in the assay on NCI-H23 lung was -41.4% (active); with NCI-H226 lung, -56.2% (active); in the assay on NCI-H322M lung, -42.6% (active); in the assay on HOP-62 NSCLC, -84.4% (active); in the assay on NCI-H460 lung, -66.3% (active); in the assay on HOP-92 NSCLC, -82.7% (active). Also, the growth in the assay on NCI-H522 lung was -76.3% (active); with A549/ATCC NSCLC, -88.6% (active); in the assay with 786-0 renal, -91.1% (active); in the assay with COLO 205 colon, -90.7% (active).
Take `O=[N+]([O-])c1ccccc1/C=N\NC(=S)N/N=C/c1ccccc1[N+](=O)[O-]`: the growth in the assay with NCI-H23 lung is 70.1%; in the assay on NCI-H226 lung, 83.1%; in the assay with NCI-H322M lung, 63.7%; in the assay on HOP-62 NSCLC, 56.5%; in the assay on NCI-H460 lung, 10%; in the assay with HOP-92 NSCLC it was 53.7%. Moreover, the growth in the assay with NCI-H522 lung was 23.2%; with A549/ATCC NSCLC, 74.8%; with 786-0 renal, 74.9%; in the assay on COLO 205 colon, 94.6%.
Turning to `Nc1ccn(-c2ccc(Br)cc2)c(=O)n1`, the growth in the assay on NCI-H23 lung is 88.8%; in the assay with NCI-H226 lung, 128%; in the assay with NCI-H322M lung it was 120%; in the assay on HOP-62 NSCLC, 102%; in the assay on NCI-H460 lung, 105%; in the assay on HOP-92 NSCLC, 74.6%. In addition, the growth is 88.5% with NCI-H522 lung, 107% in the assay with A549/ATCC NSCLC, 102% in the assay on 786-0 renal and 198% in the assay on COLO 205 colon.
For `CC(C)(C)N1CCC1CN` (stereo unspecified), the growth with NCI-H23 lung is 104%; with NCI-H226 lung, 111%; in the assay on NCI-H322M lung it was 118%; in the assay on HOP-62 NSCLC, 108%; in the assay on NCI-H460 lung, 109%; with HOP-92 NSCLC, 108%. Also, the growth was 135% in the assay with NCI-H522 lung, 104% in the assay on A549/ATCC NSCLC, 96.4% in the assay on 786-0 renal and 138% in the assay with COLO 205 colon.
For the compound `COc1cc(C=Nc2oc(-c3ccccc3)c(-c3ccccc3)c2C#N)cc(CN2CCCCC2)c1O`, the growth with NCI-H23 lung was 88.6%; in the assay with NCI-H226 lung, 90.5%; in the assay on NCI-H322M lung, 99.6%; in the assay on HOP-62 NSCLC, 97.8%; in the assay on NCI-H460 lung it was 101%; with HOP-92 NSCLC, 103%. The growth with NCI-H522 lung is 88%; in the assay with A549/ATCC NSCLC, 105%; in the assay with 786-0 renal, 102%; in the assay on COLO 205 colon, 122%.
`O=C1C=C(O)C(=O)C(CC2=C(O)C(=O)C=C(O)C2=O)=C1O`: the growth is 113% with NCI-H23 lung; 102% in the assay with NCI-H226 lung; 105% in the assay on NCI-H322M lung; 104% in the assay on HOP-62 NSCLC; 104% in the assay with NCI-H460 lung; 109% in the assay with HOP-92 NSCLC. The growth with NCI-H522 lung is 92.1%; in the assay with A549/ATCC NSCLC it was 92%; with COLO 205 colon, 115%.
As to `COCCNc1ccc2c3c(cccc13)C(=O)N(CCN(C)C)C2=O`, the growth in the assay on NCI-H23 lung is 25.6%; with NCI-H322M lung it was 23.1%; with HOP-62 NSCLC, 50.9%; in the assay with NCI-H460 lung, -21.9% (active); in the assay with HOP-92 NSCLC it was 18.4%; in the assay on NCI-H522 lung it was -25.6% (active). In addition, the growth is 5.73% (active) with A549/ATCC NSCLC and 32.1% in the assay with 786-0 renal.
As to `CC(C)CC1C(=O)N2CCC[C@H]2C2(O)O[C@](NC(=O)C3C=C4c5cccc6[nH]c(Br)c(c56)C[C@H]4N(C)C3)(C(C)C)C(=O)N12` (stereo partly specified), the growth with NCI-H23 lung is 71.1%; with NCI-H226 lung it was 59.5%; in the assay on NCI-H322M lung it was 71.8%; in the assay with HOP-62 NSCLC, 82.7%; in the assay on NCI-H460 lung, 57.2%; in the assay on HOP-92 NSCLC, 66.1%. Moreover, the growth in the assay with NCI-H522 lung was 53.5%; in the assay on A549/ATCC NSCLC, 37.9%; in the assay on COLO 205 colon, 47.9%.
As for `CC(=O)Nc1ccc(S(=O)(=O)Nc2cccc(-c3nc(-c4ccc(NC(=O)c5cccnc5)cc4Cl)no3)c2)cc1`, the growth in the assay with NCI-H23 lung was 42.1%; with NCI-H226 lung it was 57.9%; with NCI-H322M lung, 41.6%; in the assay on HOP-62 NSCLC it was 34.9%; with NCI-H460 lung it was 18%; in the assay with HOP-92 NSCLC, 32.1%. Also, the growth is 11.2% in the assay on NCI-H522 lung, 44.2% in the assay with A549/ATCC NSCLC, 41.7% in the assay with 786-0 renal and 21.7% in the assay with COLO 205 colon.
In the case of `Cc1nn(-c2ccc(F)cc2)c2ncnc(Oc3ccc(NC(=O)Nc4ccc(Cl)c(C(F)(F)F)c4)cc3)c12`, the growth in the assay on NCI-H23 lung is 96.7%; with NCI-H226 lung, 103%; with NCI-H322M lung, 100%; in the assay on HOP-62 NSCLC it was 105%; in the assay with NCI-H460 lung, 101%; with HOP-92 NSCLC, 104%. Moreover, the growth in the assay with NCI-H522 lung was 99.7%; with A549/ATCC NSCLC, 96.2%; in the assay with 786-0 renal it was 106%; with COLO 205 colon, 109%.
Regarding `CC(O)CN1CC(O)=C(c2nc3ccccc3s2)C1=N` (stereo unspecified), the growth is 83% with NCI-H23 lung; 103% in the assay with NCI-H226 lung; 111% in the assay on NCI-H322M lung; 95.2% in the assay with HOP-62 NSCLC; 113% in the assay on NCI-H460 lung; 88.1% with HOP-92 NSCLC. The growth in the assay on NCI-H522 lung was 99.9%; in the assay on A549/ATCC NSCLC, 116%; in the assay with 786-0 renal it was 100%; in the assay on COLO 205 colon it was 108%.
On to `CN(C)C(=S)N=Nc1c(O)[nH]c2ccccc12`, for which the growth with NCI-H23 lung was 28.2%; in the assay on NCI-H226 lung, 4.04% (active); in the assay on NCI-H322M lung, 24.6%; in the assay with HOP-62 NSCLC, 10.9%; with NCI-H460 lung, -4.55% (active); in the assay with HOP-92 NSCLC, -6.97% (active). The growth in the assay on NCI-H522 lung was 27.4%; in the assay with A549/ATCC NSCLC, -10.6% (active); with 786-0 renal, 8.93% (active); in the assay on COLO 205 colon it was 19.7%.
On to `O=CNc1ccc2c(c1)Cc1cccc(NC=O)c1-2`, for which the growth in the assay on NCI-H23 lung was 95.6%; in the assay with NCI-H226 lung, 83.6%; in the assay on NCI-H322M lung, 106%; in the assay with HOP-62 NSCLC it was 100%; in the assay with NCI-H460 lung, 95.8%; in the assay on HOP-92 NSCLC, 97.7%. Besides, the growth was 82.2% in the assay with NCI-H522 lung, 85.6% in the assay with A549/ATCC NSCLC, 104% in the assay with 786-0 renal and 99.9% in the assay with COLO 205 colon.
